The results in this text go back to PubChem BioAssay (EPA / NIEHS).

One may read the AC50 as the midpoint of the concentration-response curve, whichever way the signal moves.

Experiment [1] is described as follows: CCTE_Shafer_MEA_dev_per_burst_spike_percent: CCTE's Neural Network Formation Assay for Percent of Spikes in a Burst, Shafer Lab (AID 2284032).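 As to AC50: fitted as a decrease in burst spike percentage below DMSO baseline.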 Put shortly:
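Value is trapezoidal AUC over recordings on days 5, 7, 9 and 12 of the well-mean fraction of spikes falling in single-electrode bursts; rat cortical cultures exposed continuously from plating, treatment renewed DIV 5 and 9, fitted downward against DMSO.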

The nature of experiment [2]: CCTE_Shafer_MEA_dev_active_electrodes_number: CCTE's Neural Network Formation Assay for Number of Active Electrodes, Shafer Lab (AID 2284040; active = hit-call score of the fitted dose curve at least 0.9, where 1 is the maximum;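 as to AC50: potency for loss of active electrodes versus DMSO so lower counts are hits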). Put shortly: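 Counts electrodes per well firing at least 5 spikes/min, recorded on days 5, 7, 9 and 12 in rat cortical cultures dosed continuously from plating (treatment refreshed DIV 5, 9). Value is the area under the curve over recordings, fitted downward relative to DMSO.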

Experiment [3] is described as follows: CCTE_Shafer_MEA_dev_burst_rate: CCTE's Neural Network Formation Assay for Burst Rate, Shafer Lab (AID 2284042).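 As to AC50: potency for loss of burst rate below DMSO control.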 Put shortly:
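Developmental network assay measuring how 12-day exposure of rat cortical neuron cultures alters bursting on extracellular MEA recordings. Values are AUC of well-mean burst rate across four recording days, relative to DMSO vehicle.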

The nature of experiment [4]: CCTE_Shafer_MEA_dev_bursting_electrodes_number: CCTE's Neural Network Formation Assay for Number of Bursting Electrodes, Shafer Lab (AID 2284043; active = hit-call score of the fitted dose curve at least 0.9, where 1 is the maximum;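 as to AC50: potency is for loss of bursting electrodes relative to DMSO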). Put shortly:
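Number of electrodes reaching ≥1 burst every 2 min was recorded at DIV 5, 7, 9 and 12 and collapsed as trapezoidal area under the curve. Cultures were rat cortical neurons on MEA plates, dosed continuously from plating with medium and treatment refreshed on DIV 5 and 9.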

Experiment [5] concerns the target Estrogen receptor (Homo sapiens) (UniProt P03372). The experiment in a line: CCTE_Deisenroth_AIME_384WELL_LUC_Shift: CCTE's 384-well Estrogen Receptor Transactivation Assay with AIME metabolic competence data shift (ERTA luciferase; difference in metabolism positive and negative), Deisenroth Lab (AID 2284041).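 Also: shift is response with S9 minus without S9 so positive means metabolism raised ER signal.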 Put shortly:
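Test chemicals (0.002–200 uM, 10-point) were pre-incubated 2 h with alginate microspheres containing phenobarbital/beta-naphthoflavone-induced male Sprague Dawley rat liver S9 or water, then medium was transferred to VM7Luc4E2 cells for 24 h luciferase readout; shift = S9-positive minus S9-negative normalized response.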

The nature of experiment [6]: CCTE_Harrill_HTTr_Apoptosis_MCF7: CCTE's 6-hour Apoptosis Assessment for the High-Throughput Transcriptomics (HTTr) Platform, in MCF-7 cells cultured in DMEM + 10% fetal bovine serum, Harrill Lab (AID 2284011). Put shortly: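 Read-out: CellEvent Caspase 3/7 Green signal by high content imaging, gain-of-signal indicating apoptosis. MCF-7 cells, DMEM + 10% FBS, eight-point dilution series, 6 h exposure. Curves fitted bidirectionally relative to DMSO negative control.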

The nature of experiment [7]: CCTE_Harrill_HTTr_CellCount_MCF7: CCTE's Cell Proliferation Assessment for the High-Throughput Transcriptomics (HTTr) Platform, Harrill Lab (AID 2284012; active = hit-call score of the fitted dose curve at least 0.9, where 1 is the maximum;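 also: cells exposed to compound for six hours; intended direction is loss of nuclei count meaning fewer cells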). Put shortly: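 Cell count from high-content imaging of Hoechst-labeled nuclei serves as viability/growth readout. Chemicals were applied to MCF-7 cells in eight concentrations for six hours, with fitting in both directions relative to DMSO.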

The target of experiment [8] is Estrogen receptor (Homo sapiens) (UniProt P03372). Briefly: CCTE_Deisenroth_AIME_384WELL_LUC_Active: CCTE's 384-well Estrogen Receptor Transactivation Assay with AIME metabolic competence (ERTA luciferase; metabolism positive), Deisenroth Lab (AID 2284030; active = hit-call score of the fitted dose curve at least 0.9, where 1 is the maximum). An outline of the steps:
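Readout: bioluminescent luciferase induction in VM7Luc4E2 cells 24 hour after receiving medium from a 2 h rat hepatic S9 (induced, alginate microsphere) metabolism step. Concentrations 0.002 - 200 uM; activity scaled to 17beta-estradiol positive control.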

For experiment [9] the target is unchanged. Briefly: CCTE_Deisenroth_AIME_384WELL_LUC_Inactive: CCTE's 384-well Estrogen Receptor Transactivation Assay without AIME metabolic competence (ERTA luciferase; metabolism negative), Deisenroth Lab (AID 2284038; active = hit-call score of the fitted dose curve at least 0.9, where 1 is the maximum;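 also: VM7Luc4E2 breast cells given medium preincubated 2 h with S9-free microspheres; hits raise estrogen receptor luciferase signal so potencies reflect agonists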). Put shortly:
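VM7Luc4E2 ER transactivation, luciferase bioluminescence after 24 h, using medium pre-incubated 2 h with S9-free alginate microspheres. Concentrations 0.002–200 uM; gain of signal fitted relative to 17beta-estradiol.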

Experiment [10] in a line: CCTE_Deisenroth_AIME_384WELL_CTox_Inactive: Cytotoxicity Assessment (CTOX) in CCTE's 384-well Estrogen Receptor Transactivation Assay without AIME metabolic competence (metabolism negative), Deisenroth Lab (AID 2284039; active = hit-call score of the fitted dose curve at least 0.9, where 1 is the maximum;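 also: cell viability via live-cell protease substrate cleaved to fluorescent probe; cells exposed 24 h to medium preincubated 2 h with alginate-water beads without S9; loss of fluorescence signal means loss of viability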). Put shortly:
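Fluorescence from a live-cell protease substrate, read after 24 h in VM7Luc4E2 cells, indicated viability. Test medium came from a 2 h AIME step without hepatic S9 (alginate-water microspheres); concentrations spanned 0.002 - 200 uM, single technical replicate per run.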

A short description of experiment [11]: CCTE_Deisenroth_AIME_384WELL_CTox_Active: Cytotoxicity Assessment (CTOX) in CCTE's 384-well Estrogen Receptor Transactivation Assay with AIME metabolic competence (metabolism positive), Deisenroth Lab (AID 2284037; active = hit-call score of the fitted dose curve at least 0.9, where 1 is the maximum;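 also: chemicals first conditioned 2 h by alginate-bound induced rat liver S9 before cells; activity means signal loss indicating cell death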). An outline of the steps: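 Cytotoxicity in VM7Luc4E2 breast cells, 24 hour, measured as protease-substrate fluorescence loss, after 2-hour metabolic conditioning with induced rat hepatic S9 in alginate microspheres. Concentrations 0.002 - 200 uM, 10 points, bidirectional fitting.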

Structures are written as SMILES. Inconclusive results are not listed. Calls of active or inactive are those of the source. The calls were made as follows, unless noted: active = hit-call score of the fitted dose curve at least 0.9, where 1 is the maximum; inactive = score below 0.9.

Estrogen receptor (Homo sapiens), sequence (P03372 whole entry, looked up): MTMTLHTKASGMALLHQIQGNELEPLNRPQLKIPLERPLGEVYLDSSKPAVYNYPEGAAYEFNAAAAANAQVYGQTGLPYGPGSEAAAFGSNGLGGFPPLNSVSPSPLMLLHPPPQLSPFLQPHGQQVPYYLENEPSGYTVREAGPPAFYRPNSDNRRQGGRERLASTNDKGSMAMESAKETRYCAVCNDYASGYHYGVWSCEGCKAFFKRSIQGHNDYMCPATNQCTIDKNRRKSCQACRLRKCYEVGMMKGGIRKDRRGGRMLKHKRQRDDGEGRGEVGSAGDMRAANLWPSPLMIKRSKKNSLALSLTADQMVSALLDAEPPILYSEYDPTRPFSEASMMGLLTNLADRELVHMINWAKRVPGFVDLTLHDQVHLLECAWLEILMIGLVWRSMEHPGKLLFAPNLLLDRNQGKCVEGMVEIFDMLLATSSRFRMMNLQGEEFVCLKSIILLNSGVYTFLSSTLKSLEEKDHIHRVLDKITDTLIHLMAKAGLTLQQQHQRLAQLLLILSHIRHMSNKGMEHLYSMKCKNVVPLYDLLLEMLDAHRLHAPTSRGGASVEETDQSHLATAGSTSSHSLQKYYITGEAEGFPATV

As to `C=CCOC(F)(C(F)(F)F)C(F)(F)F`, the call in [1], in experiment [2], in experiment [3] and in experiment [4] was inactive.

`CC(F)(F)CC(F)(F)F`: the result in experiment [1] and in experiment [3] was inactive.

As to `CC(=Cc1ccccc1)[N+](=O)[O-]`, in [5], the outcome was inactive.

With `O=C(O)COc1ccc(Cl)cc1`, the result in experiment [6], in experiment [7], in experiment [8], in [9], in experiment [10] and in [5] was inactive.

As to `NC(=O)c1ccc(N)nc1`, the concentration at half-maximal activity (AC50) was 5.88 µM (active) in experiment [1], 6.3 µM (active) in experiment [2], 8.62 µM (active) in experiment [3] and 5.44 µM (active) in experiment [4].

Regarding `Nc1ncn[nH]1`, the outcome in experiment [6], in experiment [7] and in [11] was inactive.
